Experimental data taken from PubChem BioAssay (NCATS).
Results filed as inconclusive are left out. A call without a number means that no potency is given here. Values without a mark were called inactive. Calls of active or inactive are those of the source. Calls come from the whole dose curve; as a rule, active = well fitted curve in the direction sought with a large enough effect; inconclusive = small, poorly fitted or top-dose-only effect, or another doubt; inactive = no such curve, though single readings can be large; an effect the other way counts as inactive or inconclusive.

Key:
[1] = test system: NIH3T3; assay: Cytotoxic Profiling of Annotated Libraries Using Quantitative High-Throughput Screening (AID 1296008); conditions: Five cell lines viability, CellTiter-Glo ATP luminescence, 48-72 h; max response: hits give low values; note: nearly all actives have a fitted effect of over 60% in size
Outline: (§1)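 Cells exposed to compounds for 48 or 72 hr at 37 degrees Celsius. Viability read as ATP-coupled luminescence with CellTiter-Glo after 10 min at room temperature.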

[2] = test system: MCC-13; assay: qHTS assay to identify novel small-molecules to repurpose for Merkel cell carcinoma treatment (AID 1296009); conditions: MCC and control cell lines, CellTiter-Glo viability, 72 h; series mostly up to 46 µM; note: nearly all actives have a fitted effect of over 60% in size
Outline: (§2)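 Cells were incubated with compound for 72 hr at 37 degree celsius before CellTiter-Glo addition. Luminescence was normalized with no-cell wells as full cytotoxicity and DMSO as baseline.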

[3] = test system: MCC-26; assay: as above; conditions: MCC and control cell lines, CellTiter-Glo viability, 72 h; series mostly up to 46 µM
Outline: as §2

[4] = test system: MKL-1; assay: as above; conditions: MCC and control cell lines, CellTiter-Glo viability, 72 h; series mostly up to 46 µM
Outline: as §2

[5] = test system: MKL-2; assay: as above; conditions: MCC and control cell lines, CellTiter-Glo viability, 72 h; series mostly up to 46 µM
Outline: as §2

[6] = test system: UISO; assay: as above; conditions: MCC and control cell lines, CellTiter-Glo viability, 72 h; series mostly up to 46 µM
Outline: as §2

[7] = test system: WaGa; assay: as above; conditions: MCC and control cell lines, CellTiter-Glo viability, 72 h; series mostly up to 46 µM
Outline: as §2

[8] = test system: C33A; assay: Primary qHTS to identify gynecologic anti-cancer compounds using libraries of approved drugs and bioactive compounds (AID 1345084); conditions: Gynecologic cancer cell panel viability, ATPlite luminescence, 48 h; series mostly up to 57.5 µM; note: nearly all actives have a fitted effect of over 55% in size
Outline: (§3)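 Cells, 1,000 per well, plated 16 h, then exposed 48 h at 37 C to compounds. Viability by ATPlite luminescence after 15 min at room temperature.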

[9] = test system: CASKI; assay: as above; conditions: Gynecologic cancer cell panel viability, ATPlite luminescence, 48 h; series mostly up to 57.5 µM
Outline: as §3

[10] = test system: Es-2; assay: as above; conditions: Gynecologic cancer cell panel viability, ATPlite luminescence, 48 h; series mostly up to 57.5 µM
Outline: as §3

[11] = test system: HeLa; assay: as above; conditions: Gynecologic cancer cell panel viability, ATPlite luminescence, 48 h; series mostly up to 57.5 µM
Outline: as §3

[12] = test system: OV90; assay: as above; conditions: Gynecologic cancer cell panel viability, ATPlite luminescence, 48 h; series mostly up to 57.5 µM
Outline: as §3

[13] = test system: HACAT; assay: qHTS assay to identify novel small-molecules to repurpose for Merkel cell carcinoma treatment (AID 1296009); conditions: MCC and control cell lines, CellTiter-Glo viability, 72 h; at 44.8 µM (top of the series) unless noted; note: nearly all actives have a fitted effect of over 60% in size
Outline: as §2

[14] = test system: CAOV3; assay: Primary qHTS to identify gynecologic anti-cancer compounds using libraries of approved drugs and bioactive compounds (AID 1345084); conditions: Gynecologic cancer cell panel viability, ATPlite luminescence, 48 h; series mostly up to 57.5 µM; note: nearly all actives have a fitted effect of over 55% in size
Outline: as §3

[15] = test system: Hek293T; assay: as above; conditions: Gynecologic cancer cell panel viability, ATPlite luminescence, 48 h, control line for the selectivity index; series mostly up to 57.5 µM
Outline: as §3

[16] = test system: JEG-3; assay: as above; conditions: Gynecologic cancer cell panel viability, ATPlite luminescence, 48 h; series mostly up to 57.5 µM
Outline: as §3

[17] = test system: KB-3-1; assay: Cytotoxic Profiling of Annotated Libraries Using Quantitative High-Throughput Screening (AID 1296008); conditions: Five cell lines viability, CellTiter-Glo ATP luminescence, 48-72 h; max response: hits give low values; note: nearly all actives have a fitted effect of over 60% in size
Outline: as §1

[18] = test system: HEK293T; assay: qHTS assay to identify novel small-molecules to repurpose for Merkel cell carcinoma treatment (AID 1296009); conditions: MCC and control cell lines, CellTiter-Glo viability, 72 h; at 44.8 µM (top of the series) unless noted; note: nearly all actives have a fitted effect of over 60% in size
Outline: as §2
Potency is the fitted concentration of half-maximal effect.

Row | SMILES | Potency [1] | Potency [2] | Potency [3] | Potency [4] | Potency [5] | Potency [6] | Potency [7] | Potency [8] | Potency [9] | Potency [10] | Potency [11] | Potency [12] | outcome [13] | Potency [14] | Potency [15] | Potency [16] | max response [17] | outcome [18] | outcome [1]
1 | COc1cccc2c1C(=O)c1c(O)c3c(c(O)c1C2=O)C[C@@](O)(C(C)=O)C[C@@H]3O[C@H]1C[C@H](N)[C@H](O)[C@H](C)O1 | 133 nM (active) | 1060 nM (active) | 944 nM (active) | 23.7 nM (active) | 10.6 nM (active) | 211 nM (active) | 23.7 nM (active) | 631 nM (active) | 708 nM (active) | 708 nM (active) | 4470 nM (active) | 1260 nM (active) | – | – | – | – | – | – | –
2 | CC(=O)Oc1ccc(C(=C2CCCCC2)c2ccc(OC(C)=O)cc2)cc1 | – | inactive | inactive | inactive | inactive | inactive | inactive | inactive | inactive | inactive | inactive | – | inactive | inactive | inactive | inactive | – | – | –
3 | CCCCCCCCCCOCC(O)CN (configuration not stated) | – | – | inactive | – | 23700 nM (active) | – | – | – | – | – | inactive | – | – | 31600 nM (active) | inactive | inactive | -10.6% | – | –
4 | CO/N=C1\CN(c2nc3c(cc2F)c(=O)c(C(=O)O)cn3C2CC2)CC1CN (configuration not stated) | – | inactive | – | inactive | inactive | inactive | inactive | – | inactive | inactive | inactive | inactive | inactive | – | inactive | inactive | – | – | –
5 | CCCC(=O)Nc1ccc(OCC(O)CNC(C)C)c(C(C)=O)c1 (configuration not stated) | – | inactive | inactive | inactive | inactive | inactive | inactive | inactive | inactive | inactive | inactive | inactive | inactive | – | inactive | inactive | – | – | –
6 | Cc1c(F)c(N2CCNC(C)C2)cc2c1c(=O)c(C(=O)O)cn2C1CC1 (configuration not stated) | – | inactive | inactive | inactive | inactive | inactive | inactive | inactive | inactive | inactive | inactive | inactive | – | inactive | inactive | inactive | – | inactive | –
7 | Cc1cccn2c(=O)c(-c3nnn[nH]3)cnc12 | – | inactive | – | inactive | inactive | inactive | inactive | inactive | inactive | inactive | inactive | inactive | – | inactive | – | inactive | – | inactive [at 17.4 µM] | –
8 | C[C@]12C=CC(=O)C=C1CC[C@@H]1[C@@H]2[C@@H](O)C[C@@]2(C)[C@H]1CC[C@]2(O)C(=O)CO | – | – | – | – | – | – | – | inactive | inactive | inactive | inactive | inactive | – | inactive | inactive | inactive | – | – | inactive
9 | Nc1ccc(C(=O)O)cc1 | – | inactive | inactive | inactive | inactive | inactive | inactive | inactive | inactive | inactive | inactive | inactive | inactive | inactive | inactive | inactive | – | inactive | –
10 | COc1cc(C=C2CCC/C(=C\c3ccc(O)c(OC)c3)C2=O)ccc1O | 16800 nM (active) | 26600 nM (active) | – | 4220 nM (active) | 2990 nM (active) | 21100 nM (active) | 5310 nM (active) | – | – | inactive | – | inactive | – | – | inactive | – | – | – | –
11 | CC(=O)OCC(=O)NCCCOc1cccc(CN2CCCCC2)c1 | – | inactive | inactive | inactive | inactive | inactive | inactive | inactive | inactive | inactive | inactive | inactive | – | inactive | inactive | inactive | – | inactive | –
12 | CC(=O)CC(c1ccc([N+](=O)[O-])cc1)c1c(O)c2ccccc2oc1=O (configuration not stated) | – | inactive | inactive | inactive | inactive | inactive | inactive | inactive | inactive | inactive | inactive | inactive | inactive | – | inactive | inactive | – | – | –
13 | NCCC(O)(P(=O)(O)O)P(=O)(O)O | – | inactive | – | inactive | inactive | inactive | inactive | inactive | inactive | inactive | inactive | inactive | inactive | inactive | inactive | inactive | – | – | –
14 | Nc1nc2ncc(CNc3ccc(C(=O)N[C@@H](CCC(=O)O)C(=O)O)cc3)nc2c(=O)[nH]1 | – | inactive | – | inactive | inactive | inactive | inactive | inactive | inactive | inactive | inactive | inactive | – | inactive | inactive | inactive | – | inactive | –
15 | NCCc1ccn[nH]1 | – | inactive | – | inactive | inactive | inactive | inactive | inactive | inactive | inactive | inactive | inactive | inactive | inactive | inactive | inactive | – | – | –
